We go through eleven compounds from ChEMBL document CHEMBL3988442, “University of Dundee, Small-Polar-MMV Screening Library” (2021).

Parameters in all cases: scale not given: direction of the effect not stated beside the values
Assay [1] deals with Protein translocase subunit SecA (Escherichia coli (strain K12)) (UniProt P10408). In words: Assay to Identify E. coli SecA ATPase Inhibitors. Type of assay: functional. To be noted: 30 µM.
The target of assay [2] is T1, Ubiquitin-activating enzyme e1, putative (Leishmania donovani (strain BPK282A1)) (UniProt E9BSI1).
T1 sequence (whole entry): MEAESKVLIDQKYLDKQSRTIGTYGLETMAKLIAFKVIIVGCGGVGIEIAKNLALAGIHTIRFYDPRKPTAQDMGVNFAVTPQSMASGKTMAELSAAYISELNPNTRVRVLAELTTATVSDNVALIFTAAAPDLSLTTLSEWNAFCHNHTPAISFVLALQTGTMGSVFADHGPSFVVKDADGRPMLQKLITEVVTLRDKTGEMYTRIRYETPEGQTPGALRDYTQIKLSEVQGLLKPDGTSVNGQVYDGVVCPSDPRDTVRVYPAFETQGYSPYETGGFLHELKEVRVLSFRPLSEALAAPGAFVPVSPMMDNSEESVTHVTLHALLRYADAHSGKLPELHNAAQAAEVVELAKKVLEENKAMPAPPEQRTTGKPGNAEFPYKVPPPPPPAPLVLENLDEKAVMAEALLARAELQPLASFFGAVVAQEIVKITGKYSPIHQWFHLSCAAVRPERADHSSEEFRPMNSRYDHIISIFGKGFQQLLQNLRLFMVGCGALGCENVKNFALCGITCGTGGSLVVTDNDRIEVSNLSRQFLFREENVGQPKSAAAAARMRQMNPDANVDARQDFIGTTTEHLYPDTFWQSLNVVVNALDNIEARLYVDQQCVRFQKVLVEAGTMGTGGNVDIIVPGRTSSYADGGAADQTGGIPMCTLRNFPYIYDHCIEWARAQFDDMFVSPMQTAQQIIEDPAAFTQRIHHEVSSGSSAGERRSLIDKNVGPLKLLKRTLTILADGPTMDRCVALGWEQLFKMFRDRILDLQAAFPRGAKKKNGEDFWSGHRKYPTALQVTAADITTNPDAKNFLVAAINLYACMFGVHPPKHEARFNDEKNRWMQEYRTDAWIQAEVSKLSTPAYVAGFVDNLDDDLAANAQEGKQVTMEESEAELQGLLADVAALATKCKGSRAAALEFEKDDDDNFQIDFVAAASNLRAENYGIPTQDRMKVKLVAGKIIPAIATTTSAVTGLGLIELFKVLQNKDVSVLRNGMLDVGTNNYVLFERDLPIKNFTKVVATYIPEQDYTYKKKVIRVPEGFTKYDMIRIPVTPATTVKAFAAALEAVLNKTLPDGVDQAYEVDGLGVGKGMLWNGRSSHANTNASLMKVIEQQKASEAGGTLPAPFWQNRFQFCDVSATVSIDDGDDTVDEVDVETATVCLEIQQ
The assay is described as follows: Leishmania donovani Ubiquitin Activating Enzyme (LdE1). In kind it is functional. To be noted: 30 µM.

The target of assay [3] is AMP-activated protein kinase, AMPK (Homo sapiens) (UniProt P54646+O43741+P54619+Q9UGJ0+Q9Y478+Q13131+Q9UGI9). The assay is described as follows: AMP-dependent Kinase enzyme assay. An in vitro enzyme assay that detects ADP turnover that is directly proportional to AMPK activity. This uses naive AMPK that is activated during the assay with MK-8722. Type of assay: functional. The conditions noted are these: 30 µM.

The target in assay [4] is Sialic acid-binding Ig-like lectin 9 (Homo sapiens) (UniProt Q9Y336). The assay is described as follows: Hs-Siglec9 ALPHAscreen SOP 20170721. The conditions noted are these: 10 µM.
Sialic acid-binding Ig-like lectin 9 (Homo sapiens), sequence (Q9Y336 whole entry): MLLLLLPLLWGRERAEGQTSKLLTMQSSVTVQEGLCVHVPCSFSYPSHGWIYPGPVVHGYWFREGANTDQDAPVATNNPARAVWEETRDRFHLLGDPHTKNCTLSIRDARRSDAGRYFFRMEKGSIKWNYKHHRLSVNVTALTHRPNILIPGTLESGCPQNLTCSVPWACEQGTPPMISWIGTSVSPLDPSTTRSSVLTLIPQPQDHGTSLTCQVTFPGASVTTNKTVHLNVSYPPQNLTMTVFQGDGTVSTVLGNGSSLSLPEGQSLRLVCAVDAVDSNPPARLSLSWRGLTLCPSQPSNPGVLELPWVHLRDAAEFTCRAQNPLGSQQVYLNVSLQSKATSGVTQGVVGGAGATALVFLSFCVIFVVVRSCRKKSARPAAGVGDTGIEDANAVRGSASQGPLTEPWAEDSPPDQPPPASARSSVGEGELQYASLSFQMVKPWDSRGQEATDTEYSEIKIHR
In the next assay the test system is Trypanosoma cruzi. The assay is described as follows: Trypanosoma cruzi phosphomannomutase and mannose-1-phosphate guanylyltransferase assay. The conditions noted are these: 10 µM. Type of assay: functional.
The target in assay [5] is T2, Arginase-2, mitochondrial (Homo sapiens) (UniProt P78540).
T2 sequence (whole entry): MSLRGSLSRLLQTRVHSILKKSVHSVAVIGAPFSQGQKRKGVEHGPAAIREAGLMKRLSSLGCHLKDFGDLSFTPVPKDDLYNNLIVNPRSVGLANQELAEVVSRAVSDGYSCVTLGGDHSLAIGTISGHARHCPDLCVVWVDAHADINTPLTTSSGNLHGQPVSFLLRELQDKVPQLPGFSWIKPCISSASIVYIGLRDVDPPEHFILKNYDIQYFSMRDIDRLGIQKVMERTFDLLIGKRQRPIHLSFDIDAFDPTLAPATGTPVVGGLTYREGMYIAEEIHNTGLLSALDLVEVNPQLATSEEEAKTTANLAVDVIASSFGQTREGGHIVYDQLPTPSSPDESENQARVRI
The assay is described as follows: in vitro enzyme assay to detect the production of urea directly proportional to the activity of Arginase II. Also: in the data most compounds retested in dose-response had high values. Type of assay: functional. The conditions noted are these: 33.3 µM.

For assay [6], the target named is T3, Proteasome subunit beta (Trypanosoma cruzi) (UniProt O96673).
T3 sequence (whole entry): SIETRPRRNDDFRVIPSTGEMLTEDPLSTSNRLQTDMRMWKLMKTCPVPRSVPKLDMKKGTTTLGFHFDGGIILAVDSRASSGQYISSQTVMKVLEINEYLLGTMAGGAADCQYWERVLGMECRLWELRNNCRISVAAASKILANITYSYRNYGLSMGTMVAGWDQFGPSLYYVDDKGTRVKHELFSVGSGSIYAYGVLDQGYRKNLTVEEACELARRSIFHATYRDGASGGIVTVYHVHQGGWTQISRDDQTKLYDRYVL
The assay is described as follows: Trypanosoma cruzi proteasome chymotrypsin-like activity (TcProtChymo) assay. Also: in the data most compounds retested in dose-response had high values. In kind it is functional. The conditions noted are these: 9.37 µM.

For the next assay, the species on record is Homo sapiens. In words: To identify inhibition of the IFN signalling (Jak-Stat) pathway via expression of an eGFP reporter gene under the control of an IFN-stimulated response element (ISRE) containing MxA promoter. Type of assay: functional. The conditions noted are these: 30 µM.
Assay [7] concerns the target T4, Tyrosyl-tRNA synthetase, putative (Trypanosoma cruzi (strain CL Brener)) (UniProt Q4DSP6).
T4 sequence (whole entry): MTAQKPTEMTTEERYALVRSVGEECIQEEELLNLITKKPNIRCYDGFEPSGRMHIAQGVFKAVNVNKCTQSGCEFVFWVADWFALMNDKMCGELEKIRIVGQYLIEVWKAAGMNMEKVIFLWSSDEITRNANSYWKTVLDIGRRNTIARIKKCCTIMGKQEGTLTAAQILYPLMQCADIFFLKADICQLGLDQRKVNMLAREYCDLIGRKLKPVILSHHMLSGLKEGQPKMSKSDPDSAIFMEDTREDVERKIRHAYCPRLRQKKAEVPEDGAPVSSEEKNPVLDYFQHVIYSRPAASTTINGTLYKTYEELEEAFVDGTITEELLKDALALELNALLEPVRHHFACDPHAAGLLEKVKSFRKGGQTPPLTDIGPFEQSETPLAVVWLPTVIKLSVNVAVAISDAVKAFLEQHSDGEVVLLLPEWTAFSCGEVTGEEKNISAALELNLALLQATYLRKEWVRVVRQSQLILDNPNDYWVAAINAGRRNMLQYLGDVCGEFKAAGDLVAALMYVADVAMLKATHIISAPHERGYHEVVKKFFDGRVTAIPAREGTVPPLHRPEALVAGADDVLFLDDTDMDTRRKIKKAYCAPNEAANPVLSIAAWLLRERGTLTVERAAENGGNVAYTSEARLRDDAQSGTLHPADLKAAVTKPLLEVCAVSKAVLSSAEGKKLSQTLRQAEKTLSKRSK
The assay is described as follows: Trypanosoma cruzi tyrosyl tRNA synthetase (TcYRS) _High Tyrosine SOP. Also: in the data most compounds retested in dose-response had high values. Type of assay: functional. The conditions noted are these: 30 µM.

For assay [8], the target named is T4, Tyrosyl-tRNA synthetase, putative (Trypanosoma cruzi (strain CL Brener)). In words: Trypanosoma cruzi tyrosyl tRNA synthetase (TcYRS) SOP. In kind it is functional. To be noted: 30 µM.
Assay [9] concerns the target Chromo domain-containing protein 1 (Saccharomyces cerevisiae (strain ATCC 204508 / S288c) (Baker's yeast)) (UniProt P32657). In words: ScCHD-1 Enzyme Inhibition Assay. Also: in the data most compounds retested in dose-response had high values. Type of assay: functional. To be noted: 30 µM.

For some of these results: Measured potencies and affinities stand elsewhere.

Chromo domain-containing protein 1 (Saccharomyces cerevisiae (strain ATCC 204508 / S288c) (Baker's yeast)), sequence (P32657 whole entry, the tested form may be a part): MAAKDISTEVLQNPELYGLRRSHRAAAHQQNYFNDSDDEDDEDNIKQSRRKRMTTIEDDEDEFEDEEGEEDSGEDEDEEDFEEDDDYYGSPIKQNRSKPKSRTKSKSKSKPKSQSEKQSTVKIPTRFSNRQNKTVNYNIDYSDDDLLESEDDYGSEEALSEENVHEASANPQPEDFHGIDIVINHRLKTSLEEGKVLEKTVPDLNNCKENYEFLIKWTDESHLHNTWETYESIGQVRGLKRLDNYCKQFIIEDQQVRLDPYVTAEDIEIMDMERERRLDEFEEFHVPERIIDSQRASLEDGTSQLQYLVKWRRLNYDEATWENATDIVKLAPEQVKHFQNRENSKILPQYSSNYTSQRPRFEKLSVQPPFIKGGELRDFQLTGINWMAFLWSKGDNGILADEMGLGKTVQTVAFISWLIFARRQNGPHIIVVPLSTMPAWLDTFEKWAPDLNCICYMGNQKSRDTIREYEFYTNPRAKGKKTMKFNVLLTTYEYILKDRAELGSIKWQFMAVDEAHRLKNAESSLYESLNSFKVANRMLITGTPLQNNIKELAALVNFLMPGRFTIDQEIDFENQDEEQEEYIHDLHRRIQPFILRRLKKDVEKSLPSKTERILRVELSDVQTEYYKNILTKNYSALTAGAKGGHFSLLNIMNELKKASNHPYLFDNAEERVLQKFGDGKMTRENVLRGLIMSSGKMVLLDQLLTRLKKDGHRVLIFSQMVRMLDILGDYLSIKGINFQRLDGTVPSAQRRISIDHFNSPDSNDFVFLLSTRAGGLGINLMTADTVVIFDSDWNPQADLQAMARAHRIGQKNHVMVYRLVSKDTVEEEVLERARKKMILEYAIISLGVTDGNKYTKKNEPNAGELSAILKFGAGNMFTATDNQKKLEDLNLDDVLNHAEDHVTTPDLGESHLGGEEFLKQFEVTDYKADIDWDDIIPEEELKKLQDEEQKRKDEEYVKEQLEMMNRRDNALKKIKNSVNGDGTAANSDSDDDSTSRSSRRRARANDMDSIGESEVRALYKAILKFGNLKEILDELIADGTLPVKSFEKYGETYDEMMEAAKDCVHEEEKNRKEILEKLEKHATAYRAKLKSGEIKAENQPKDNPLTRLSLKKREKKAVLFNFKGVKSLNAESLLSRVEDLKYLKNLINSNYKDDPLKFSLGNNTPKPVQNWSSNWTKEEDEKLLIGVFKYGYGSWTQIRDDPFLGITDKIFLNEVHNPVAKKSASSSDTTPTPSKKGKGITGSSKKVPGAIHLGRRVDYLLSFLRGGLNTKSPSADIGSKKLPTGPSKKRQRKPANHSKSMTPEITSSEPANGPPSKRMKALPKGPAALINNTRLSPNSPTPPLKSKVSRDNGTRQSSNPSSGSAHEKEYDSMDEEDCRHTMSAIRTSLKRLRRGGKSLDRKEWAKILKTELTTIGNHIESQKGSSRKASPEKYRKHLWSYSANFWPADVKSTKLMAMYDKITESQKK
Protein translocase subunit SecA (Escherichia coli (strain K12)), sequence (P10408 whole entry): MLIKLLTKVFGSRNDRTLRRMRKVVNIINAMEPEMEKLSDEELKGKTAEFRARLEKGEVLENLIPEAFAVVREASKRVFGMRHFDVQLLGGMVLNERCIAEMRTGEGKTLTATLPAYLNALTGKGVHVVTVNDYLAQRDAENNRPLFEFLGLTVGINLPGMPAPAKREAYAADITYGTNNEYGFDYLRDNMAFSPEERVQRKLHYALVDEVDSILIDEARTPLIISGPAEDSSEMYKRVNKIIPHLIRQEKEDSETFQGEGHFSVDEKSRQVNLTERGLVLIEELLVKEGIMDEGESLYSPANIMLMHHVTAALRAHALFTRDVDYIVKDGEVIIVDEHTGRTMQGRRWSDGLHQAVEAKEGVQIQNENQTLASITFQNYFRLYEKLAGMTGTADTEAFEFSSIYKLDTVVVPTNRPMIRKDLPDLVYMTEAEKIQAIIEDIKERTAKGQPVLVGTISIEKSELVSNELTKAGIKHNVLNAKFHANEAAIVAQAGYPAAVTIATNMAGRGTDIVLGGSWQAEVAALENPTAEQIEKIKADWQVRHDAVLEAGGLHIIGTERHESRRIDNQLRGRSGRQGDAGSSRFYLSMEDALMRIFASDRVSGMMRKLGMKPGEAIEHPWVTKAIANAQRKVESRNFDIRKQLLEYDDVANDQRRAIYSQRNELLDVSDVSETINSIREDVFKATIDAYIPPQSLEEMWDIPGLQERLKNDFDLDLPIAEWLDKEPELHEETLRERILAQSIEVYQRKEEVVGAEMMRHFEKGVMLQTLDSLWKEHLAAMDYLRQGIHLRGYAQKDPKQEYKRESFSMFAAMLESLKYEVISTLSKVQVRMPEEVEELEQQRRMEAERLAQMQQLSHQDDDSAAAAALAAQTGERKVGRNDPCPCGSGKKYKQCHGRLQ

With `Cc1cc(CN2CCC(CNC(=O)c3ccc(O)c(Cl)c3)C2)[nH]n1` (stereo unspecified), the Percent Effect in [1] is -4.67%; in assay [2] it was 2.7%; in assay [3] it was -0.362%; in [4], 22.1%; with Trypanosoma cruzi, -8.7%; in assay [5], 2.23%. Also, the Percent Effect is 5.24% in assay [6]; 4.66% in the assay listed under Homo sapiens; 2.15% in assay [7]; 11.1% in assay [8]; -0.611% in assay [9].
`Cc1cnn(CC2CCCN2Cc2ncc(-c3ccccc3)o2)c1` (stereo unspecified): the Percent Effect was -1.68% in [1]; -5.41% in assay [2]; -10.1% in [3]; -3.94% in [4]; -9.53% in the assay with Trypanosoma cruzi; 4.01% in [5]. The Percent Effect in assay [6] is 8.11%; in the assay listed under Homo sapiens it was 10.7%; in assay [7], 10.3%; in [8], 18.5%; in assay [9] it was -6.8%.
For the compound `Cc1ncc2c(n1)CN(CC(=O)Nc1nncs1)CC2`, the Percent Effect in [1] is -1.88%; in assay [2], 2.63%; in assay [3], -37.1%; in assay [4], 5.79%; in the assay with Trypanosoma cruzi it was 3.27%; in assay [5], 1.08%. For the same compound, the Percent Effect in assay [6] is 6.01%; in the assay listed under Homo sapiens, -6.49%; in assay [7], 5.42%; in [8] it was 11.1%; in [9], -4.76%.
For `Cc1nc(CN2CCC3(CCN(c4ncc(F)cn4)C3)C2=O)cs1` (stereo unspecified), the Percent Effect in assay [1] is 1.42%; in assay [2], 15.6%; in assay [3] it was 4.16%; in assay [4] it was -14.7%; in the assay with Trypanosoma cruzi, -3.25%; in assay [5] it was 9.68%. For the same compound, the Percent Effect in assay [6] was 21.4%; in the assay listed under Homo sapiens it was 6.2%; in [7], 6.35%; in assay [8], 11.5%; in assay [9], -9.48%.
Take `CC1CCN(S(=O)(=O)NCC2CCOc3ccccc3C2)CC1` (stereo unspecified): the Percent Effect is -7.79% in assay [1]; 2.6% in assay [2]; 4.04% in [3]; 4.95% in assay [4]; -2.46% with Trypanosoma cruzi; -8.28% in [5]. Moreover, the Percent Effect is 6.16% in [6]; 23.1% in the assay listed under Homo sapiens; 0% in [7]; 3.7% in assay [8]; -0.0656% in assay [9].
As to `CCN1CCC2(CC1)CC(NC(=O)NC)c1cc(C)ccc12` (stereo unspecified), the Percent Effect is -3.84% in assay [1]; 13.3% in assay [2]; 6.34% in assay [3]; 6.37% in [4]; 5.21% in the assay on Trypanosoma cruzi; -56.5% in [5]. Further, the Percent Effect is 10.9% in assay [6]; -24.6% in the assay filed under Homo sapiens; 4.17% in [7]; 7.5% in assay [8]; -5.82% in [9].
With `NC(=O)C1CN(C(=O)Nc2ccccc2SC(F)(F)F)CCO1` (stereo unspecified), the Percent Effect in assay [1] is -2.59%; in assay [2] it was 10.8%; in [3], -2.48%; in assay [4], 12.1%; with Trypanosoma cruzi, 7.15%; in assay [5], -1.29%. For the same compound, the Percent Effect in assay [6] is 4.31%; in the assay filed under Homo sapiens, 9.57%; in assay [7], 5.94%; in assay [8], 18.3%; in assay [9], -7.87%.
In the case of `FC(F)(F)C1CCCn2c(CNCc3ccsc3)nnc21` (stereo unspecified), the Percent Effect in assay [1] is -2.76%; in [2] it was 2.67%; in assay [3], -9.01%; in assay [4] it was 4.99%; with Trypanosoma cruzi, 2.63%; in assay [5], 1.56%. The Percent Effect in assay [6] is 20.2%; in the assay listed under Homo sapiens, -14.2%; in [7] it was 9.29%; in [8], 18.5%; in assay [9], -3.87%.
For `CCc1nc(CN2CCN(c3ncnc4cc(F)ccc34)CC2)no1`, the Percent Effect in [1] was -8.93%; in assay [2], 0%; in assay [3], -0.509%; in assay [4], 2.81%; in the assay on Trypanosoma cruzi it was -3.44%; in assay [5], 0%. The Percent Effect in assay [6] is 9.65%; in the assay filed under Homo sapiens, 75.3%; in assay [7], -3.23%; in assay [8], -6.17%; in [9] it was 1.03%.
With `COCCN1C(=O)C[C@H]2[C@H]1CCN2Cc1ccc(OC)cc1`, the Percent Effect in [1] was -2.83%; in assay [2], 5.33%; in assay [3], 11%; in assay [4], -2.04%; in the assay on Trypanosoma cruzi, -9.45%; in [5], 7.69%. Besides, the Percent Effect was 13.5% in [6]; 17.5% in the assay listed under Homo sapiens; 3.19% in assay [7]; 6.41% in assay [8]; -5.69% in assay [9].
Regarding `CN(C)C(=O)Cc1nc(CN2CCOC(Cn3cccn3)C2)cs1` (stereo unspecified), the Percent Effect in [1] was 1.53%; in [2], 0%; in assay [3], -0.58%; in [4] it was -0.357%; with Trypanosoma cruzi it was -1.46%; in [5], 0%. Further, the Percent Effect is 10.6% in assay [6]; -2.04% in the assay filed under Homo sapiens; 0% in assay [7]; 0% in assay [8]; 1.28% in assay [9].
